# Shown are actives, neighbours in structure and some others; about 10% of the full set was active somewhere.
# Gal4-VP16 FLuc = VP16 counterscreen qHTS for inhibitors of ROR gamma transcriptional activity | Drosophila S2 Gal4-VP16 UAS-luciferase, luminescence, 20 h | Potency, µM (titrated, usually from 53.6 µM), for the others: top-dose activity, negative = inhibition, most hits filed as inhibitors | 310,000 tested, 3.5% active | AID 2546, 2010;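 note: Gal4-VP16 expression switched on by copper sulfate through the metallothionein promoter; % is set by controls: 0 for no effect and ±100 for the full control effect; nearly all actives have a fitted effect of over 50% in size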
# MCF10A rereplic = A quantitative high throughput screen for small molecules that induce DNA re-replication in MCF 10a normal breast cells; MCF 10A DNA re-replication, Hoechst nuclear intensity, 48 h; Potency, µM (series often up to 46.1 µM), for the others: top-dose activity, positive = re-replication, most hits filed as activators; 350,000 tested, 2.9% active; note: % of control where 0% means no effect; nearly all actives have a fitted effect of over 50% in size
# KB-V1 cytotox = qHTS assay for MDR1-selective chemotherapeutics: Primary screen using the drug-selected MDR subline cells KB-V1; 400,000 tested, 3.4% active; Potency, µM (titrated, usually from 46.1 µM), most hits filed as cytotoxic; KB-V1 MDR cells viability, CellTiter-Glo, 72 h; note: % is set by controls: 0 for no effect and ±100 for the full control effect; nearly all actives have a fitted effect of over 60% in size
#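 Cytotoxicity via CellTiter-Glo luminescence after 72 h compound exposure at 37 degrees C. Cells: drug-selected KB-V1 line, DMEM phenol-red free plus 10% FBS. Compounds tested at multiple concentrations; normalized data fitted to concentration-effect curves.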
# RORg inh = qHTS for inhibitors of ROR gamma transcriptional activity; Nuclear receptor ROR-gamma (Mus musculus), P51450; Drosophila S2 Gal4-RORgamma UAS-luciferase reporter, 20 h; Potency, µM (top dose mostly 53.6 µM), for inactives: top-dose activity change, negative = inhibition, usual class: inhibitors; 310,000 tested, 5.4% active; AID 2551, 2010; note: % is set by controls: 0 for no effect and ±100 for the full control effect; nearly all actives have a fitted effect of over 60% in size
# Target sequence (P51450 whole entry, looked up, the tested form may be a part): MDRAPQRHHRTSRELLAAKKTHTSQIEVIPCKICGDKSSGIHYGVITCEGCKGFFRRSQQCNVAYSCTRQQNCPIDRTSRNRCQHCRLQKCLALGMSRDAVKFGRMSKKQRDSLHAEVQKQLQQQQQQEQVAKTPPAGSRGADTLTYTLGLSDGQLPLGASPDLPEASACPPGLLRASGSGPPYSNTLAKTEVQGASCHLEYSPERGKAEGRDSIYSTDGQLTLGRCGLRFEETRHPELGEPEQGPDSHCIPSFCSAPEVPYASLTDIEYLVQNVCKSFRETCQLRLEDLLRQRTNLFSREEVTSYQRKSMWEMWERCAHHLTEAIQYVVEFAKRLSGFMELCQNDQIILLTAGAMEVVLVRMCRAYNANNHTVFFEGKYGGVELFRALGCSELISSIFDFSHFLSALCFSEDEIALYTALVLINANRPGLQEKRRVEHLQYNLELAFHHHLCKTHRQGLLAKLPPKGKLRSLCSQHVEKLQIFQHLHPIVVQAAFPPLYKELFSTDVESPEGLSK
#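 Schneider cells (Drosophila), stable Gal4 DBD–ROR gamma + UAS-luc; 1 hr cmpd preincubation; Cu2+ induction 700 uM final; 20 hr ambient; luminescence.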
# KB-3-1 tox = qHTS assay for MDR1-selective chemotherapeutics: Primary screen using the parental adenocarcinoma cell KB-3-1 | KB-3-1 viability, CellTiter-Glo ATP luminescence, 72 h | 400,000 tested, 1.4% active | Potency, µM (highest dose often 46.1 µM), usual class: cytotoxic; note: % is set by controls: 0 for no effect and ±100 for the full control effect; nearly all actives have a fitted effect of over 60% in size
#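 Cytotoxicity in the drug-sensitive parental line KB-3-1 was scored as loss of CellTiter-Glo luminescence following 72 h incubation with compound. Values come from curve fitting of normalized concentration-response data.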
# SW480 rerep = A quantitative high throughput screen for small molecules that induce DNA re-replication in SW480 colon adenocarcinoma cells; Potency, µM (series often up to 46.1 µM), inactives show at the top dose re-replication activation, most hits filed as activators; 340,000 tested, 1.8% active; SW480 DNA re-replication, Hoechst DNA content imaging, 48 h; note: % of control where 0% means no effect; nearly all actives have a fitted effect of over 55% in size
#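 Compounds, transferred as 23 nL by pin tool, were incubated with cells for 48 hr; DNA content per nucleus was then quantified by Hoechst staining and fluorescence plate imaging.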
# * hit, by the source's call; i = inactive; ? = inconclusive; / = not tested or not shown; [ ] = dose if it differs, or a comment. Calls come from the whole dose curve; as a rule, active = well fitted curve in the direction sought with a large enough effect; inconclusive = small, poorly fitted or top-dose-only effect, or another doubt; inactive = no such curve, though single readings can be large; an effect the other way counts as inactive or inconclusive. Potency is the fitted concentration of half-maximal effect.
SMILES,Gal4-VP16 FLuc,MCF10A rereplic,KB-V1 cytotox,RORg inh,KB-3-1 tox,SW480 rerep
Cc1cccc(NC(=O)CCC(=O)N/N=C/c2ccc(O)cc2O)c1,0%,?,i,-42%,i,6.5µM*
OC[C@@H]1OC(O)[C@H](O)[C@H](O)[C@H]1O (stereo partly drawn),-14%,/,/,14%,/,/
CCC(=O)c1ccc(OCc2ccc(C(=O)c3ccccc3)cc2)cc1,7.1µM*,-7%,10µM*,?,?,9%
O=C(CN1CCN(c2ccccc2O)CC1)NC(c1ccccc1)c1ccccc1,-10%,-9%,4.1µM*,32%,i,-9%
Cc1nnc(C)n1/N=C/c1ccc(-c2ccccc2Cl)o1,1%,4%,i,-9%,i,-1%
COc1ccc(C(=O)OC/C(O)=C(\C#N)c2nc3ccccc3[nH]2)cc1S(=O)(=O)N1CCOCC1,-10%,8%,i,13µM*,i,-3%
Cc1sccc1/C=N/NC(=O)c1cccc2ccccc12,?,?,?,11µM*,i,0%
CCOC(=O)N(C)C[C@H]1OCc2cnnn2CCCC(=O)N([C@H](C)CO)C[C@H]1C,/,/,i,/,i,/
N/C(=N\OC(=O)COc1ccc(Cl)cc1Cl)c1ccccn1,?,-4%,i,10µM*,i,-3%
Oc1cccc(-c2nc3ccccc3s2)c1,10µM*,2%,i,?,i,-4%
O=C(NC1CCCCC1)c1cnn2c1NC(=C1CC1)C=C2C(F)F,/,/,i,/,i,/
S=c1[nH]nc(-c2cccnc2)n1Cc1ccccc1,?,0%,i,?,i,-9%
Cc1ccc2nc(Nc3ccccc3)c(/C=N/O)c(=O)n2c1,-13%,?,i,?,i,?
COc1ccc(C(CNC(=O)c2cccc(N(C)C)c2)N2CCCC2)cc1 (stereo not drawn),9%,-182%[0.0737 µM],i,-23%,i,?
O=C(NC(=S)Nc1ccccc1Br)c1ccco1,?,-19%,i,?,i,-5%
O=c1oc2ccccc2cc1-c1cn2ccccc2n1,2.2µM*,?,?,1µM*,i,?
CC(=O)c1ccc(NC(=S)N2CCN(c3ccccn3)CC2)cc1,-3%,1%,i,-9%,i,-2%
CSc1cccc(NC(=S)N(Cc2ccc(C)cc2)Cc2ccccn2)c1,-10%,?,i,13µM*,i,-3%
O=C(CCl)N1c2ccccc2SCC1c1ccccc1 (stereo not drawn),14µM*,7.3µM*,i,11µM*,?,15µM*
COc1ccc(CCNc2ncnc3cc(OC)c(OC)cc23)cc1OC,-16%[10 µM],10%,21µM*,?,i,?
CC(C)(C)N(Cc1ccc2c(c1)OCO2)C(=O)/C=C\S(=O)c1ccccc1 (stereo not drawn),/,10µM*,i,/,?,9.2µM*
O=c1cc(-c2ccc(F)cc2)oc2ccccc12,/,11%,13µM*,/,?,-2%
Cc1ccc(C(C)C)c(OCC(=O)Nc2ccc(S(=O)(=O)Nc3onc(C)c3C)cc2)c1,/,/,i,/,i,/
Cn1ccnc1SCC(=O)c1cccc(Br)c1,-2%,12%,i,-3%,?,-9%
Cc1cccc(-c2nsc(SCC(=O)N3CCCC3)n2)c1,?,6%,16µM*,7.1µM*,i,-4%
SMILES,Gal4-VP16 FLuc,MCF10A rereplic,KB-V1 cytotox,RORg inh,KB-3-1 tox,SW480 rerep
COc1ccc([C@H]2CC(=O)C=C(c3cc(C=O)ccc3OC)C2)cc1,/,?,?,/,16µM*,9.2µM*
Cc1ccccc1OCCCN1C(=O)C(=O)c2cccc(C)c21,11µM*,?,i,35µM*,?,23%
COc1ccc(CNc2ccnc(-c3ccccc3Cl)n2)c(OC)c1,-14%,/,/,44%,/,/
CC1=CSC2=NC(=O)/C(=C\c3cccn3-c3ccccc3)C(=N)N12,7%,2%,?,-4%,i,22%
O=C(Nc1ccccc1Oc1ccccc1)C1CCCC1,-5%,23%,?,13%,?,3%
CC1CCCN(C(=O)c2ccc(NS(=O)(=O)c3cccc([N+](=O)[O-])c3)cc2)C1 (stereo not drawn),/,-1%,i,/,i,-3%
Clc1ccc(Cn2c3c(c4ccccc42)CCc2cc4ccccc4nc2-3)cc1,/,/,i,/,i,/
S=C(Nc1cccnc1)N1CCCCC1,-1%,24%,i,31%,i,-1%
Cc1[nH]c(=O)[nH]c(=O)c1S(=O)(=O)Nc1cccc(Cl)c1C,/,/,?,/,i,/
Cc1ccc(N2C(S)=C(C#N)C(=O)NC2c2ccco2)cc1 (stereo not drawn),-10%,14%,i,16µM*,i,4%
Cc1cccc(NC(=O)C2CCCN(S(=O)(=O)c3c(C)n[nH]c3C)C2)c1 (stereo not drawn),/,/,i,/,i,/
CC(=O)Nc1ccc(CN2CCN(C3CCCC3)C(CCO)C2)cc1 (stereo not drawn),0%,2.6µM*,i,-16%,i,4%
Cc1ccc(Cl)cc1NC(=O)Cn1nnc2sc3c(c2c1=O)CCC(C(C)(C)C)C3 (stereo not drawn),/,/,i,/,i,/
CC12CCC(=O)N1C(C(=O)OCC(=O)Nc1ccc(C(F)(F)F)cc1)CS2 (stereo not drawn),/,0%,?,/,i,-15%
Cn1c(NCCCCO)nc2c1c(=O)n(Cc1ccc(Cl)cc1)c(=O)n2C,/,/,i,/,i,/
Cc1ccccc1NC(=O)C1Cc2ccccc2C(=O)O1 (stereo not drawn),-13%,2%,i,-9%,i,-1%
CCCC(C)NC(=O)c1cc(C(=O)OC)cc([N+](=O)[O-])c1 (stereo not drawn),4%,6%,?,-1%,i,-8%
O=C(NC1CCCCC1)C(c1cccnc1)N(C(=O)CCl)c1ccc(F)cc1 (stereo not drawn),?,18µM*,16µM*,11µM*,i,2.1µM*
C=C1C(=O)O[C@H]2[C@H]1[C@H](OC(=O)/C(C)=C\C)C[C@]1(CO1)[C@@H]1[C@H](OC(C)=O)C=C(C)[C@]21O,/,3.3µM*,i,/,i,?
COc1ccc(N/N=C(\C#N)C(=N)SCc2ccccc2)cc1,16µM*,?,i,?,i,-2%
CCOC(=O)C[C@@H]1OC[C@H](CO)N1S(=O)(=O)c1ccc(C)cc1,/,/,i,/,i,/

# Screens as filed in PubChem BioAssay.
